Assay results as given in PubChem BioAssay (EPA / NIEHS).
Records with an inconclusive call do not appear. Activity calls are given as the source filed them. How the source made its calls, unless noted: active means hit-call score of the fitted dose curve at least 0.9, where 1 is the maximum; inactive means score below 0.9.

The compounds below were run against human Peroxisome Proliferator-activated Receptor delta (PPARd), PPARD (gene 5467) (UniProt Q03181) (assay: ATG_PPARd_TRANS: Attagene TRANS-FACTORIAL HepG2 Assay for human Peroxisome Proliferator-activated Receptor delta (PPARd) (AID 2283002; active means hit-call score of the fitted dose curve at least 0.9, where 1 is the maximum)). Settings: not given.
Method in brief: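 Read-out is induced reporter mRNA, quantified by RT-PCR with fluorescent labelling and capillary electrophoresis after 24 h dosing. Cells are HepG2 transiently carrying multiple GAL4-UAS reporter units driven by exogenous NR-GAL4 chimeras; DMSO serves as baseline.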

human Peroxisome Proliferator-activated Receptor delta (PPARd), PPARD (gene 5467), sequence (Q03181 whole entry, looked up, the tested form may be a part): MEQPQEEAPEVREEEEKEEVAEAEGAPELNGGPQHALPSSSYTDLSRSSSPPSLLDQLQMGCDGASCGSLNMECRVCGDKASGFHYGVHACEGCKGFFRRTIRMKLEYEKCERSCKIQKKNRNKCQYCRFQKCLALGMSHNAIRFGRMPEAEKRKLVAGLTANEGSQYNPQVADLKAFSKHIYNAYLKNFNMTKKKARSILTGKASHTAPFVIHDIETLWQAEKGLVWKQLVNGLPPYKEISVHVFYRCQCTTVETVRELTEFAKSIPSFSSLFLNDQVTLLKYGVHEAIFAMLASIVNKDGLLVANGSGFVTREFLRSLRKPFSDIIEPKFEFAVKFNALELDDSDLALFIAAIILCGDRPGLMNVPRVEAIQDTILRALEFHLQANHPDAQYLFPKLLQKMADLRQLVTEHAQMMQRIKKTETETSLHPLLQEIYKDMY

| Structure (SMILES) | outcome | AC50 |
| --- | --- | --- |
| CC=C(C)C(C)=O | inactive | – |
| CCCCC(CC)COC(=O)/C=C/c1ccc(OC)cc1 (centres undefined) | inactive | – |
| O=C1CCCCCCCCCCC1 | inactive | – |
| CC/C=C\C/C=C\C/C=C\CCCCCCCC(=O)OC | – | 68 µM (active) |
| CCN1CN(CC)CN(CC)C1 | inactive | – |
| Nc1cccc(N)n1 | inactive | – |
| C=CC(=O)OCCCCCCCC(C)C | inactive | – |
| Oc1ccccc1Cc1ccccc1O | inactive | – |
| C=CC(=O)NCOCCCC | inactive | – |
| CC(CCC(=O)O)(c1ccc(O)cc1)c1ccc(O)cc1 | inactive | – |
| Oc1ccc(/C=C/c2cc(O)cc(O)c2)cc1 | inactive | – |
| C=C(C)C(=O)OCCCCCCCCCCCC | inactive | – |
| CC1=NN(c2ccc(S(=O)(=O)O)cc2)C(=O)C1N=Nc1ccccc1 (centres undefined) | inactive | – |
| CC=CC(=O)OCC(C)C | inactive | – |
| O=C(Oc1ccccc1)c1ccccc1C(=O)Oc1ccccc1 | inactive | – |
| CCCCCC1=CCCC1=O | inactive | – |
| C=CC(=O)OCCCCCCOC(=O)C=C | inactive | – |
| CC(Cl)COP(=O)(OCC(C)Cl)OCC(C)Cl (centres undefined) | inactive | – |
| CCC1(C)C(=O)N(Cl)C(=O)N1Cl (centres undefined) | inactive | – |
| CC(=O)OC1CCCCC1C(C)(C)C (centres undefined) | inactive | – |
| C=CC(=O)OCC(C)OCC(C)OCC(C)OC(=O)C=C (centres undefined) | inactive | – |
| CCCCCCC=O | inactive | – |

Each compound was assayed on Intercellular Adhesion Molecule 1 (ICAM1), ICAM1 (gene 3383) (assay: BSK_3C_ICAM1: BioMAP Diversity Plus: 3C Assay for Intercellular Adhesion Molecule 1 (ICAM1) Biomarker Activity (AID 2283003)). Settings: primary human endothelial cells (HUVEC); actives raise or lower the signal.
Method in brief: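 Chemicals are dosed onto primary human umbilical vein endothelium (3C system). After 24 h, ICAM-1 is measured by ELISA, and responses are fitted bidirectionally relative to DMSO.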

| Structure (SMILES) | outcome | AC50 |
| --- | --- | --- |
| CCNc1nc(NC(C)(C)C)nc(OC)n1 | inactive | – |
| CC=C(C)C(C)=O | inactive | – |
| O=C1CCCCCCCCCCC1 | inactive | – |
| Cc1ccc([N+](=O)[O-])cc1N | inactive | – |
| CC/C=C\C/C=C\C/C=C\CCCCCCCC(=O)OC | – | 29.7 µM (active) |
| CCOC(=O)C1=NOC(c2ccccc2)(c2ccccc2)C1 | inactive | – |
| CCN1CN(CC)CN(CC)C1 | inactive | – |
| c1ccc2sc(SSN3CCOCC3)nc2c1 | – | 20 µM (active) |
| C[N+](C)(C)CCCNS(=O)(=O)C(F)(F)C(F)(F)C(F)(F)C(F)(F)C(F)(F)C(F)(F)C(F)(F)C(F)(F)F | inactive | – |
| CC=C(C)C=CC=C(C)C | inactive | – |
| Oc1c(Cl)cc(Cl)c(Cl)c1Cl | – | 28.3 µM (active) |
| Nc1cccc(N)n1 | inactive | – |
| C1CNCCN1 | inactive | – |
| C=CC(=O)NC(C)(C)C | inactive | – |
| C=CC(=O)OCCCCCCCC(C)C | inactive | – |
| O=C(O)C(F)(F)C(F)(F)C(F)(F)C(F)(F)C(=O)O | inactive | – |

| Structure (SMILES) | outcome | AC50 |
| --- | --- | --- |
| Oc1ccccc1Cc1ccccc1O | inactive | – |
| CC1=CC=C(C(C)C)CC1 | inactive | – |
| C=CC(=O)NCOCCCC | inactive | – |
| CC(CCC(=O)O)(c1ccc(O)cc1)c1ccc(O)cc1 | inactive | – |
| Oc1ccc(/C=C/c2cc(O)cc(O)c2)cc1 | inactive | – |
| CCCC(C)C(=O)OCC (centres undefined) | inactive | – |
| CCCCCCCCC(CO)CCCCCC (centres undefined) | inactive | – |
| C=C(C)C(=O)OCCCCCCCCCCCC | inactive | – |
| O=C(Oc1ccccc1)c1ccccc1C(=O)Oc1ccccc1 | inactive | – |
| CCCCCCCO | inactive | – |
| CCCCCC1=CCCC1=O | inactive | – |
| C=CC(=O)OCCCCCCOC(=O)C=C | – | 29.3 µM (active) |
| CC(Cl)COP(=O)(OCC(C)Cl)OCC(C)Cl (centres undefined) | inactive | – |
| CCC1(C)C(=O)N(Cl)C(=O)N1Cl (centres undefined) | inactive | – |
| C=CC(=O)OCC(C)OCC(C)OCC(C)OC(=O)C=C (centres undefined) | – | 28.2 µM (active) |
| CCCCCCC=O | inactive | – |
